From PubChem BioAssay
Calls of active or inactive are those of the source.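 How the source made its calls, unless noted: active means compound raises GLP1 secretion from the human gut endocrine cells, with no numeric limit stated; inactive means the rest.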

How the values were obtained:
[1] = stimulators of nuclear beta-catenin in C2C12, primary screen, imaging, WNT3A-conditioned medium, mouse C2C12, NPC library (AID 1117326; in the data active means nuclear beta-catenin stimulation mostly above about 4.2%, no sharp cut-off; inactive means mostly below about 10%; further: reference of the scale not given here); conditions: stronger effect = higher value
[2] = stimulators of insulin release from INS-1E, primary screen, cell-based, 5 mM glucose, NPC library (AID 1117329;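 active means compound raises insulin release from rat beta cells at 5 mM glucose, no numeric limit stated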; further: reference of the scale not given here); conditions: rat INS-1E insulin secretion, at 10 µM, stronger effect = higher value
[3] = growth inhibition of GSK3B-pretreated HCT116 cells – cell-based, CellTiter-Glo, 0.2 to 20 µM (AID 1117336;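 active means compounds lowering colon cancer cell viability after pretreatment blocking the GSK3B kinase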); conditions: HCT116 viability after GSK3B inhibitor, at 20 µM, stronger effect = higher value
[4] = inhibition of endothelial tube formation, primary screen, imaging, VEGF stimulated, CD31 staining, tube area, NPC library (AID 1117340;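 active means compound that reduces growth-factor-driven endothelial tube area in a mixed cell culture, no cutoff stated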); conditions: VEGF-stimulated ADSC/ECFC co-culture, at 10 µM, stronger effect = higher value
[5] = glucagon-like peptide 1 release enhancers, primary assay, NCI-H716 cell line, NPC library (AID 1117341); conditions: NCI-H716 cells, at 10 µM, stronger effect = higher value; further: reference of the scale not given here
[6] = HCT116 colon cancer cell growth inhibition, primary screen, CellTiter-Glo luminescence, NPC library (AID 1117342;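 active means compounds that lower survival of HCT116 colon cancer cells in the luminescence readout, no numeric limit stated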); conditions: at 20 µM (top of the series)
[7] = CellTiter-Glo luminescent readout of SW480 viability loss, NPC library primary (AID 1117343;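 active means compounds that lower viability of the colon cancer cells in the luminescence readout, with no numeric limit stated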); conditions: CellTiter-Glo luminescence; at 20 µM (top of the series)
[8] = decreased DLD-1 cellular survival, CellTiter-Glo luminescent readout, NPC compound collection, primary HTS (AID 1117346;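 active means compounds that lower survival of DLD-1 colon cancer cells in the luminescence readout, no cutoff given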); conditions: DLD-1 viability, CellTiter-Glo luminescence; at 20 µM (top of the series)

Compound | nuclear beta-catenin stimulation ([1]; at 10 µM) | nuclear beta-catenin stimulation ([1]; stimulation, at 2 µM) [%] | insulin secretion stimulation [2] | viability decrease [3] | tube area decrease [4] | GLP1 secretion stimulation [5] | inhibition of viability [6] | viability decrease (inhibition) [7] | viability decrease (inhibition) [8]
Clc1ccccc1N1CCNCC1 | 0.1% (inactive) | -2.2 | 5.2% (inactive) | 4.1% (inactive) | -12% (active) | 3.6% (inactive) | 48.4% (inactive) | 19% (inactive) | 2% (inactive)
CCOC(=O)c1ncn2c1CN(C)C(=O)c1c(I)cccc1-2 | -0.1% (inactive) | -0.1 | 0.8% (inactive) | 3.6% (inactive) | -12.8% (inactive) | -0.9% (inactive) | 11.2% (inactive) | -7.6% (inactive) | -11.3% (inactive)
CCCOC(=O)c1cncn1C(C)c1ccccc1 (stereo not drawn) | 3.6% (inactive) | 0.7 | 4.8% (inactive) | -12.2% (inactive) | -7.5% (inactive) | 1.9% (inactive) | 11% (inactive) | -24.3% (inactive) | 18.7% (inactive)
CC(Cc1ccccc1)NCc1ccccc1Cl (stereo not drawn) | 0.1% (inactive) | 0 | 10.2% (inactive) | 26.5% (inactive) | -19.5% (inactive) | 2.3% (inactive) | 21.9% (inactive) | 51.1% (active) | 22.6% (inactive)
NNc1ccccc1 | 0.8% (inactive) | 2.4 | -1.6% (inactive) | 14.6% (inactive) | 26.7% (inactive) | 3.7% (inactive) | -3.85% (inactive) | 45% (inactive) | 21.2% (inactive)
C[C@]12CCC(=O)C=C1C=C[C@@H]1[C@H]2CC[C@@]2(C)[C@@H]1CC[C@@]2(O)CCC(=O)O | -1.1% (inactive) | 0 | -2.4% (inactive) | -15.4% (inactive) | 2% (inactive) | 0.9% (inactive) | 3.7% (inactive) | -2% (inactive) | -7.2% (inactive)
O=[N+]([O-])c1cc(I)c(O)c(I)c1 | 18.4% (inactive) | 0.7 | 5.5% (inactive) | 95% (active) | 106% (active) | -1% (inactive) | 93% (active) | 101% (active) | 98.8% (active)
NCCS[As](SCCN)c1ccc(Nc2nc(N)nc(N)n2)cc1 | -1.4% (inactive) | -0.4 | 0.6% (inactive) | -8.2% (inactive) | 21.9% (inactive) | -3.3% (inactive) | 0.1% (inactive) | -3.2% (inactive) | -34.2% (inactive)
CC(Cc1ccccc1)NC=O (stereo not drawn) | -2.3% (inactive) | -0.1 | 1.5% (inactive) | -5.7% (inactive) | 1.3% (inactive) | -5.4% (inactive) | 8.8% (inactive) | 16.7% (inactive) | -4.6% (inactive)
CCO[C@H]1O[C@@H]2OC3(C)CC[C@H]4[C@H](C)CC[C@@H]([C@H]1C)[C@@]24OO3 | 6.9% (inactive) | 25.2 | 2.6% (inactive) | 50.5% (active) | 34.8% (inactive) | 6.1% (inactive) | 34.8% (inactive) | 37.5% (inactive) | 37.1% (inactive)
Oc1ccc2[nH]cc(CCCCN3CC=C(c4ccccc4)CC3)c2c1 | 12.1% (inactive) | 4 | 1.8% (inactive) | 81.3% (active) | 76.6% (active) | 5.1% (inactive) | 85% (active) | 102% (active) | 81.4% (active)
COP(=S)(OC)SCN1C(=O)c2ccccc2C1=O | 0.4% (inactive) | 1.1 | -0.9% (inactive) | -8.95% (inactive) | 1.5% (inactive) | 0% (inactive) | -8.5% (inactive) | 6.9% (inactive) | 24.4% (inactive)
COc1ccc2c(C(=O)c3ccc(Cl)cc3)c(C)n(CC(=O)O)c2c1 | -0.1% (inactive) | -0.8 | 1.05% (inactive) | 13.7% (inactive) | -18.1% (inactive) | -0.1% (inactive) | 8% (inactive) | 22.3% (inactive) | -3.8% (inactive)
CC(C)NCC(O)c1ccc([N+](=O)[O-])cc1 (stereo not drawn) | -2.4% (inactive) | -1 | 5.1% (inactive) | -1% (inactive) | 15% (inactive) | -0.9% (inactive) | 17.5% (inactive) | 33.9% (active) | 1.9% (inactive)
CC(C)C(Br)C(=O)NC(N)=O (stereo not drawn) | 0.6% (inactive) | 1 | -0.4% (inactive) | -0.05% (inactive) | 1.7% (inactive) | -0.8% (inactive) | -3% (inactive) | 4.9% (inactive) | 1% (inactive)
S=C(SSC(=S)N1CCCCC1)N1CCCCC1 | 1.8% (inactive) | 0.4 | -2.6% (inactive) | -2.9% (inactive) | 8.9% (inactive) | -2.3% (inactive) | -14.8% (inactive) | 13.2% (inactive) | -3.5% (inactive)
C[C@]12CC[C@H]3[C@@H](CC[C@@]45O[C@H]4C(O)=C(C#N)C[C@]35C)[C@H]1CC[C@H]2O | 1.5% (inactive) | 1.1 | -0.7% (inactive) | -177% (inactive) | 28.3% (inactive) | -1.5% (inactive) | 11.5% (inactive) | 5.1% (inactive) | -16.6% (inactive)
